PubChem BioAssay (Tox21)
Records with an inconclusive call do not appear. The source made the active and inactive calls. Unless noted, calls come from the whole dose curve; as a rule, active = well fitted curve in the direction sought with a large enough effect in the repeat runs; inconclusive = weak or mixed curves; inactive = no such curve, though single readings can be large; an effect the other way counts as inactive or inconclusive.

Experiments:
[1] = qHTS assay to identify small molecule antagonists of the vitamin D receptor (VDR) signaling pathway - cell viability counter screen (AID 743225); note: % is set by controls: 0 for no effect and ±100 for the full control effect; nearly all actives have a fitted effect of over 50% in size
Procedure, shortened: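 HEK293T VDR-bla; cpd + 1a,25-(OH)2D3 3 nM final, 16 h 37C/5% CO2; B/G FRET substrate 2 h RT; then CellTiter-Glo 30 min RT, luminescence.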

[2] = qHTS assay to identify small molecule agonists of the NFkB signaling pathway (AID 1159509; active = well fitted curve in the direction sought with a large enough effect in the signal ratio in the repeat runs, not every such curve was filed as active; the % refers to the signal ratio; note: series mostly up to about 61 µM; % is set by controls: 0 for no effect and ±100 for the full control effect)
Procedure, shortened: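 Beta-lactamase reporter assay run in quantitative high-throughput format on an NF-kB-responsive ME-180 line, with 5 hr compound treatment and a FRET-based blue/green fluorescence readout.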

[3] = qHTS assay to identify small molecule agonists of the NFkB signaling pathway - cell viability counter screen (AID 1159515; calls by dose curve; note: series mostly up to about 61 µM; % is set by controls: 0 for no effect and ±100 for the full control effect; nearly all actives have a fitted effect of over 55% in size)
Procedure, shortened: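 Cells are seeded (2,000 NFkB-bla ME-180 per well), rested overnight, and dosed with DMSO-dissolved compounds for 5 hr at 37 C. Viability is then read by CellTiter-Glo luminescence after 30 min at room temperature.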

[4] = qHTS assay to identify small molecule agonists of the endoplasmic reticulum stress response signaling pathway - cell viability counter screen (AID 1159517; calls by dose curve;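 note: HeLa cells carrying an ER stress response element beta-lactamase reporter; series mostly up to about 61 µM; % is set by controls: 0 for no effect and ±100 for the full control effect; nearly all actives have a fitted effect of over 50% in size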)
Procedure, shortened: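 After overnight attachment, ESRE-bla HeLa cells were treated with Tox21 library compounds for 5 hr. CellTiter-Glo luminescence, read 30 min post-addition at room temperature, reported viability.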

[5] = qHTS assay to identify small molecule antagonists of the retinoid-related orphan receptor gamma (ROR-gamma) signaling pathway - cell viability counter screen (AID 1159520); note: nearly all actives have a fitted effect of over 50% in size; note: potency is the fitted concentration of half-maximal effect
Procedure, shortened: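 Cytotoxicity was read from cellular ATP (CellTiter-Glo luminescence) after 16 hr at 37 C with 1 uM doxycycline induction. The inducer was added 2 hr after compound transfer to Tet-on ROR gamma CHO cells.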

[6] = qHTS assay to identify small molecule agonists of the AP-1 signaling pathway - cell viability counter screen (AID 1159525; calls by dose curve; note: nearly all actives have a fitted effect of over 55% in size)
Procedure, shortened: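 Intracellular ATP by Cell Titer Glo luminescence (30 min, RT) in the same ME-180 AP-1-bla wells after the 5 h compound exposure at 37 °C. Normalised to tetra n-octyl ammonium bromide and DMSO controls.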

[7] = qHTS assay to identify small molecule agonists of the AP-1 signaling pathway (AID 1159526; calls by dose curve; note: % is set by controls: 0 for no effect and ±100 for the full control effect)
[8] = qHTS assay to identify small molecule antagonists of the retinoid acid receptor (RAR) signaling pathway - cell viability counter screen (AID 1159551); note: % is set by controls: 0 for no effect and ±100 for the full control effect; nearly all actives have a fitted effect of over 35% in size
Procedure, shortened: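 Cells (C3RL4) are plated, incubated overnight, dosed with compound in DMSO, then given retinol at 1 uM final. After 6 h at 37 C, CellTiter-Glo is added and luminescence read following 30 min at room temperature.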

[9] = qHTS assay to identify small molecule antagonists of the retinoic acid receptor (RAR) signaling pathway (AID 1159552; note: nearly all actives have a fitted effect of over 50% in size; note: potency is the fitted concentration of half-maximal effect)
Procedure, shortened: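 Retinol at 1 uM final stimulated RARE-luciferase expression in C3RL4 cells exposed to test compounds for 6 hr at 37 C. Reduced luminescence, read 30 min after detection reagent, indicated pathway antagonism.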

[10] = qHTS assay to identify small molecule agonists of the retinoic acid receptor (RAR) signaling pathway (AID 1159553); note: % is set by controls: 0 for no effect and ±100 for the full control effect
Procedure, shortened: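 Seed C3RL4 reporter cells at 1,000 per well and incubate overnight at 37 C. Add compounds in DMSO, incubate 6 hr. Add luciferase reagent, wait 30 min at room temperature, read luminescence.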

[11] = biological target: Nuclear receptor ROR-gamma (Homo sapiens) (UniProt P51449); assay: qHTS assay to identify small molecule antagonists of the retinoid-related orphan receptor gamma (ROR-gamma) signaling pathway (AID 1159521)
Procedure, shortened: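 Cells were plated, rested 4 h at 37 C, exposed to compounds for 2 h, then given 1 uM final doxycycline hyclate to induce RORγ expression. After 16 h, ONE-Glo luminescence from the ROR response element reporter was measured.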

[12] = biological target: Retinoic acid receptor RXR-alpha (Homo sapiens) (UniProt P19793); assay: qHTS assay to identify small molecule agonists of the RXR signaling pathway (AID 1159527; calls by dose curve; note: % is set by controls: 0 for no effect and ±100 for the full control effect; nearly all actives have a fitted effect of over 35% in size)
Retinoic acid receptor RXR-alpha (Homo sapiens), sequence (P19793 whole entry, looked up): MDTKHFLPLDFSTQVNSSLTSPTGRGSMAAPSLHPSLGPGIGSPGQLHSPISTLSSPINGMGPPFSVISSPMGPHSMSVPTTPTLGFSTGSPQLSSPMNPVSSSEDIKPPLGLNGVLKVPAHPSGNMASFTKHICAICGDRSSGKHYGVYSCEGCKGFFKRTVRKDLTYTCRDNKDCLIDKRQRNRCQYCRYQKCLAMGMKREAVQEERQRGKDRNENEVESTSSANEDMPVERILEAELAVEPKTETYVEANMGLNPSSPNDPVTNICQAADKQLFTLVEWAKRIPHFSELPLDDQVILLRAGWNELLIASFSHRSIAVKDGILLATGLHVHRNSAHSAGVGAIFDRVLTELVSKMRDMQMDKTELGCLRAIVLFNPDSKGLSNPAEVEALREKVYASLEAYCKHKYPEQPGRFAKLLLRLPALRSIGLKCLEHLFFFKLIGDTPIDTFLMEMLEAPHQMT
Procedure, shortened: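 Cells plated at 2,000/well, rested 5 hr at 37 C, pin-dosed with DMSO compound solutions, incubated 16 hr, then loaded with B/G FRET substrate for 2 hr at RT before dual-emission fluorescence reading.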

[13] = qHTS assay to identify small molecule agonists of the RXR signaling pathway - cell viability counter screen (AID 1159529)
Procedure, shortened: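 Steps: seed RXR-alpha-UAS-bla HEK 293T cells in assay medium containing 2% charcoal-stripped FBS; incubate 5 hr; add compounds in DMSO; incubate 16 hr at 37 C; after the bla read, add CellTiter-Glo and read luminescence at 30 min.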

[14] = qHTS assay to identify small molecule antagonists of the estrogen related receptor (ERR) signaling pathway - cell viability counter screen (AID 1224818); note: series mostly up to about 46 µM; % is set by controls: 0 for no effect and ±100 for the full control effect
Procedure, shortened: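 ERR cells, 2,000/well; 6 h settle at 37 C/5% CO2; compound pin transfer (DMSO); 17.5 h at 37 C; CellTiter-Fluor, 30 min, fluorescence read.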

[15] = qHTS assay to identify small molecule antagonists of the estrogen related receptor signaling pathway with the pleiotropic PPARgamma coactivator (PGC) cell viability counter screen (AID 1224822)
Procedure, shortened: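 Multiplexed viability counter screen run in PGC/ERR cells treated with compounds for 17.5 h at 37 C; live-cell protease signal measured by CellTiter-Fluor fluorescence.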

CCCCCCCCCCCC(=O)[O][Sn]([CH2]CCC)([CH2]CCC)[O]C(=O)CCCCCCCCCCC
inactive: Potency [1] | outcome [2] | outcome [3] | outcome [4] | outcome [6] | outcome [7] | Potency [8] | Potency [10]
active: Potency [5] 13.3 µM | Potency [9] 29.8 µM

CO[C@H]1O[C@H](CO)[C@@H](O)[C@H](O)[C@H]1O
inactive: Potency [1] | outcome [2] | outcome [3] | Potency [5] | Potency [11] | outcome [6] | outcome [7] | Potency [12] | Potency [8] | Potency [10]

COc1ccc(C(=O)c2cccc(O)c2)c(OC)c1
inactive: Potency [1] | outcome [2] | outcome [3] | outcome [4] | Potency [5] | outcome [6] | outcome [7] | Potency [13] | Potency [8] | Potency [9] | Potency [10]

O=C(O)c1cccnc1C(=O)O
inactive: Potency [1] | outcome [2] | outcome [3] | Potency [5] | Potency [11] | outcome [6] | outcome [7] | Potency [8] | Potency [9] | Potency [10] | outcome [14] | outcome [15]

C=CCCCCCCCCCCCCCCCC
inactive: viability change, negative = cytotoxic [1] 8.8% [at 6.95 µM] | activation [2] 0.162% [at 6.95 µM] | activity, negative = cytotoxic [3] -0.437% [at 6.95 µM] | activity change, negative = inhibition [11] 11.3% [at 8.39 µM] | viability change, negative = cytotoxic [6] 4.34% [at 6.97 µM] | activation [7] -4.53% [at 6.97 µM] | activation [12] 0.376% [at 6.98 µM] | activity change, negative = cytotoxicity [13] 6.72% [at 6.97 µM] | activity change, negative = cytotoxicity [8] 0.367% [at 8.39 µM] | activity, negative = inhibition [9] -14.9% [at 8.39 µM] | activation [10] -0.865% [at 8.36 µM]

CC(C)=CC=O
inactive: Potency [1] | outcome [2] | outcome [3] | outcome [4] | Potency [5] | outcome [6] | outcome [7] | Potency [13] | Potency [8] | Potency [10]

CCC(C(=O)OCCN(CC)CC)c1ccccc1 (configuration not stated)
inactive: Potency [1] | outcome [2] | outcome [3] | outcome [4] | Potency [5] | outcome [6] | Potency [12] | Potency [13] | Potency [8] | Potency [9] | Potency [10]

O=C(O)c1snc(Cl)c1Cl
inactive: outcome [2] | outcome [3] | outcome [4] | Potency [5] | outcome [6] | outcome [7] | Potency [13] | Potency [8]

CC(C)CCCC(=O)O
inactive: Potency [1] | outcome [2] | outcome [3] | outcome [4] | Potency [11] | outcome [6] | outcome [7] | Potency [13] | Potency [8] | Potency [9] | Potency [10]

CC1CC(=O)NN=C1c1ccc(NCC(C)(C)NCC(O)COc2cc(Cl)ccc2C#N)cc1 (configuration not stated)
inactive: outcome [2] | outcome [3] | outcome [4] | Potency [5] | outcome [6] | Potency [8] | Potency [9] | Potency [10]

CCCCOC(=O)CCS
inactive: Potency [1] | outcome [2] | outcome [3] | outcome [4] | Potency [5] | outcome [6] | outcome [7] | Potency [13] | Potency [8] | Potency [10]
